Source: PubChem BioAssay (EPA / NIEHS)
Records with an inconclusive call do not appear. Activity calls are given as the source filed them. Rule for the calls, unless noted: active = hit-call score of the fitted dose curve at least 0.9, where 1 is the maximum; inactive = score below 0.9.

Columns and labels:
[1] = molecular target: Estrogen-related receptor gamma (Homo sapiens) (UniProt P62508); assay: ATG_ERRg_TRANS: Attagene TRANS-FACTORIAL HepG2 Assay for human Estrogen-Related Receptor gamma (ERRg) (AID 2282977; active = hit-call score of the fitted dose curve at least 0.9, where 1 is the maximum;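 note: hits increase reporter signal over DMSO so potencies reflect activators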); conditions: HepG2 Attagene TRANS reporter, ERRg transactivation
Procedure, shortened: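 Exogenous NR-Gal4 chimera activity was assessed in HepG2 cells bearing transfected GAL4-UAS reporters. After 24 h dosing, total RNA underwent RT-PCR, fluorescent primer extension and HpaI digestion before capillary electrophoresis, with gain of signal scored against DMSO.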

[2] = molecular target: Glucocorticoid receptor (Homo sapiens) (UniProt P04150); assay: ATG_GR_TRANS: Attagene TRANS-FACTORIAL HepG2 Assay for human Glucocorticoid Receptor (GR) (AID 2282978; active = hit-call score of the fitted dose curve at least 0.9, where 1 is the maximum;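 note: activators score as hits since higher reporter transcript over DMSO is fitted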); conditions: HepG2 Attagene TRANS GR reporter, mRNA transcription
Procedure, shortened: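 HepG2 cells transiently transfected with GAL4-UAS reporter units and exogenous GR-Gal4 chimera, dosed 24 h. Reporter mRNA by RT-PCR, FAM labeling, HpaI digest and capillary electrophoresis; gain-of-signal fit versus DMSO.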

[3] = molecular target: Oxysterols receptor LXR-alpha (Homo sapiens) (UniProt Q13133); assay: ATG_LXRa_TRANS: Attagene TRANS-FACTORIAL HepG2 Assay for human Liver X Receptor alpha (LXRa) (AID 2282980; active = hit-call score of the fitted dose curve at least 0.9, where 1 is the maximum); conditions: HepG2 Attagene TRANS reporter, LXRa transactivation
Procedure, shortened: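 HepG2 cells transiently transfected with GAL4-UAS reporter units for chimeric NR-Gal4 proteins, exposed to chemicals for 24 h. Reporter mRNA quantified by RT-PCR and capillary electrophoresis; gain of signal fitted relative to DMSO.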

[4] = molecular target: Oxysterols receptor LXR-beta (Homo sapiens) (UniProt P55055); assay: ATG_LXRb_TRANS: Attagene TRANS-FACTORIAL HepG2 Assay for human Liver X Receptor beta (LXRb) (AID 2282981; active = hit-call score of the fitted dose curve at least 0.9, where 1 is the maximum); conditions: HepG2 Attagene TRANS GAL4-LXRb reporter, mRNA
Procedure, shortened: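 Readout: fluorescent reporter mRNA fragments resolved by capillary electrophoresis after RT-PCR. System: transiently transfected human HepG2, exogenous LXRb-Gal4 chimera driving GAL4-UAS reporter, 24 h dosing. Activity fitted upward against DMSO baseline.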

[5] = ATG_M_06_TRANS: Attagene TRANS-FACTORIAL HepG2 Assay for M06 Transcription Factor (Internal Marker) (AID 2282983; active = hit-call score of the fitted dose curve at least 0.9, where 1 is the maximum;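 note: reporter transcript level by RT-PCR then capillary electrophoresis fluorescence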); conditions: HepG2 Attagene TRANS M06 internal marker reporter
Procedure, shortened: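 mRNA levels of a reporter transcript, quantified as FAM fluorescence on capillary electrophoresis, served as readout. HepG2 cells expressing exogenous GAL4-chimera reporter constructs were exposed for 24 h. Gain of signal over DMSO was evaluated.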

[6] = molecular target: Transcriptional activator Myb (Homo sapiens) (UniProt P10242); assay: ATG_Myb_CIS: Attagene CIS-FACTORIAL HepG2 Assay for human Myeloblastosis (Myb) Proto-Oncogene Transcription Factor (AID 2282986); conditions: HepG2 Attagene CIS-FACTORIAL Myb reporter transcription; actives raise or lower the signal
Procedure, shortened: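 Transiently transfected HepG2 cells carrying a multiplexed cis-promoter reporter set report endogenous Myb activity after 24 h compound exposure. Reporter mRNA is read by RT-PCR with capillary electrophoresis of fluorescent products, fitted bidirectionally against DMSO.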

[7] = molecular target: Nuclear respiratory factor 1 (Homo sapiens) (UniProt Q16656); assay: ATG_NRF1_CIS: Attagene CIS-FACTORIAL HepG2 Assay for human Nuclear Respiratory Factor 1 (NRF1) Orphan Gene (AID 2282987); conditions: HepG2 NRF1 cis-element reporter, Attagene multiplex; actives raise or lower the signal
Procedure, shortened: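 HepG2 cells transiently transfected with multiple cis-regulated reporter units, exposed 24 h. Reporter mRNAs measured by RT-PCR, fluorescent labelling, HpaI digestion and capillary electrophoresis; bidirectional fitting against DMSO.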

[8] = ATG_NFI_CIS: Attagene CIS-FACTORIAL HepG2 Assay for human Nuclear Factor I (NFI) (AID 2282989); conditions: HepG2 cis-regulatory reporter, NFI response element transcription; actives raise or lower the signal
Procedure, shortened: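 Reporter transcription driven by endogenous transcription factors in HepG2 cells; 24 h treatment. Quantitation by labelled RT-PCR fragments on capillary electrophoresis, gain- or loss-of-signal relative to DMSO.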

[9] = molecular target: Myc proto-oncogene protein (Homo sapiens) (UniProt P01106); assay: ATG_Myc_CIS: Attagene CIS-FACTORIAL HepG2 Assay for human Myelocytomatosis (Myc) Proto-Oncogene Transcription Factor (AID 2282990); conditions: HepG2, Attagene cis-reporter transcription factor activity; actives raise or lower the signal
Procedure, shortened: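 Transiently transfected HepG2 cells bearing cis-promoter reporter units for endogenous transcription factors; 24 h exposure. Reporter mRNA measured by RT-PCR, 6-FAM primer extension, HpaI cut and capillary electrophoresis; bidirectional fit relative to DMSO.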

[10] = ATG_NF_kB_CIS: Attagene CIS-FACTORIAL HepG2 Assay for human Nuclear Factor Kappa B (NF-kB) (AID 2282991); conditions: HepG2 Attagene cis-factorial NF-kB reporter mRNA; actives raise or lower the signal
Procedure, shortened: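 HepG2 cells transfected with cis-promoter-driven reporter units, so endogenous transcription factor activity is measured. Reporter mRNA quantified 24 h after dosing by RT-PCR and capillary electrophoresis, with bidirectional fitting against DMSO.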

[11] = ATG_NRF2_ARE_CIS: Attagene CIS-FACTORIAL HepG2 Assay for human Nuclear Factor Erythroid 2 Related Factor 2 (NFR2) response to Antioxidant Response Elements (ARE) (AID 2282992); conditions: HepG2 Attagene ARE/NRF2 reporter, transcription factor activity; actives raise or lower the signal;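 for AC50: reporter mRNA level measured by RT-PCR and capillary electrophoresis fluorescence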
Procedure, shortened: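 Readout: reporter mRNA quantified by RT-PCR plus FAM-labelled primer extension, HpaI digestion and capillary electrophoresis, 24 h after dosing transfected HepG2 cells. Gain or loss of signal is fitted bidirectionally against DMSO baseline.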

[12] = ATG_Oct_MLP_CIS: Attagene CIS-FACTORIAL HepG2 Assay for human Octamer-Binding Transcription Factor (Oct) (AID 2282993); conditions: HepG2 Attagene cis-factorial Oct reporter, mRNA; actives raise or lower the signal
Procedure, shortened: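 Transfected HepG2 cells, 24 h treatment. Reporter mRNA quantified by RT-PCR–capillary electrophoresis; bidirectional fitting against DMSO.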

[13] = molecular target: Cellular tumor antigen p53 (Homo sapiens) (UniProt P04637); assay: ATG_p53_CIS: Attagene CIS-FACTORIAL HepG2 Assay for human p53 Transcription Factor (AID 2282994); conditions: HepG2 p53 cis-element reporter, Attagene mRNA; actives raise or lower the signal
Procedure, shortened: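 Read-out: reporter mRNA by RT-PCR plus capillary electrophoresis with fluorescence detection. Human HepG2 liver cells carried transfected multi-reporter cis-element constructs, dosed 24 h. Gain or loss of signal fitted bidirectionally against DMSO control.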

[14] = BSK_3C_TissueFactor: BioMAP Diversity Plus: 3C Assay for Tissue Factor Biomarker Activity (AID 2282997); conditions: BioMAP 3C HUVEC, tissue factor biomarker readout; actives raise or lower the signal
Procedure, shortened: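 Tissue Factor measured by ELISA, 24 h after treatment of primary HUVEC in the BioMAP 3C setting.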

[15] = ATG_GAL4_TRANS: Attagene TRANS-FACTORIAL HepG2 Assay for GAL4 (Internal Marker) (AID 2282976; active = hit-call score of the fitted dose curve at least 0.9, where 1 is the maximum); conditions: HepG2 Attagene TRANS GAL4 internal marker reporter
Procedure, shortened: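 Background-control readout: GAL4-UAS reporter transcript in transiently transfected HepG2 cells after 24 h compound exposure. Measured by RT-PCR, 6-FAM primer extension, HpaI digest and capillary electrophoresis; gain-of-signal fit versus DMSO.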

[16] = ATG_M_32_TRANS: Attagene TRANS-FACTORIAL HepG2 Assay for M32 Transcription Factor (Internal Marker) (AID 2282984; active = hit-call score of the fitted dose curve at least 0.9, where 1 is the maximum); conditions: HepG2 Attagene TRANS M32 internal marker reporter
Procedure, shortened: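 Read-out: fluorescent reporter cDNA fragments resolved by capillary electrophoresis after RT-PCR of total RNA. Transfected HepG2 cells were exposed to chemical for 24 h. Activity scored in the positive direction relative to DMSO.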

[17] = molecular target: Nuclear receptor subfamily 4 group A member 2 (Homo sapiens) (UniProt P43354); assay: ATG_NURR1_TRANS: Attagene TRANS-FACTORIAL HepG2 Assay for human Nuclear Receptor Related Protein 1 (NURR1) (AID 2282985; active = hit-call score of the fitted dose curve at least 0.9, where 1 is the maximum); conditions: HepG2 Attagene TRANS reporter, mRNA readout
Procedure, shortened: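 Read-out: reporter mRNA induction by RT-PCR plus capillary electrophoresis with fluorescence detection, after 24 h dosing of transfected HepG2 cells. Exogenous NR-Gal4 chimera activity drives GAL4-UAS reporter; activity fitted upward versus DMSO.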

[18] = molecular target: Hepatocyte nuclear factor 4-alpha (Homo sapiens) (UniProt P41235); assay: ATG_HNF4a_TRANS: Attagene TRANS-FACTORIAL HepG2 Assay for human Hepatocyte Nuclear Factor 4 alpha (HNF4a) (AID 2282982; active = hit-call score of the fitted dose curve at least 0.9, where 1 is the maximum); conditions: HepG2 HNF4a transactivation reporter, mRNA readout
Procedure, shortened: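 Transient MRTU transfection of HepG2, 24 h dosing. Readout: reporter mRNA via RT-PCR + capillary electrophoresis, fluorescence; activity fit upward relative to DMSO control.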

[19] = ATG_Hpa5_TRANS: Attagene TRANS-FACTORIAL HepG2 Assay for human GAL4-Hpa5 Hepatocyte Transcription Factor Basal Promoter (AID 2282975; active = hit-call score of the fitted dose curve at least 0.9, where 1 is the maximum;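 note: hits are increases in reporter mRNA over DMSO baseline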); conditions: HepG2 Attagene GAL4-Hpa5 transcription reporter
Procedure, shortened: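 Gain-of-signal versus DMSO is fitted for reporter mRNA quantified by RT-PCR and capillary electrophoresis after 24 h exposure. This endpoint is an internal background marker in transiently transfected HepG2 cells carrying GAL4-UAS reporter units.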

Measured: AC50

Chain of Nuclear respiratory factor 1 (Homo sapiens) (Q16656 whole entry, looked up): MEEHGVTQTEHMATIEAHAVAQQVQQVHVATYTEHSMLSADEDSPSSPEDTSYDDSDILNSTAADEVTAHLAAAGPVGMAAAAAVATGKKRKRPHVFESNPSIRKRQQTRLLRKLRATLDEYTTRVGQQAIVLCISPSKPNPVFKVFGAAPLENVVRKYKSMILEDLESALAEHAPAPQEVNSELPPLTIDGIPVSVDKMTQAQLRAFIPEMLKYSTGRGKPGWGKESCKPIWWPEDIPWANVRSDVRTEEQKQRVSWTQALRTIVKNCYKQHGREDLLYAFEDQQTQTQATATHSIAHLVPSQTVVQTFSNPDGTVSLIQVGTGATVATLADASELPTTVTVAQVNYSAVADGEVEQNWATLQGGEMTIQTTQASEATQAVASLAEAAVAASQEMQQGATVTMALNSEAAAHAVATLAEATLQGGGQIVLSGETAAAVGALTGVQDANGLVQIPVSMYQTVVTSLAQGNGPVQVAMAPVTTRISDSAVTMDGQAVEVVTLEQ
Chain of Hepatocyte nuclear factor 4-alpha (Homo sapiens) (P41235 whole entry, looked up): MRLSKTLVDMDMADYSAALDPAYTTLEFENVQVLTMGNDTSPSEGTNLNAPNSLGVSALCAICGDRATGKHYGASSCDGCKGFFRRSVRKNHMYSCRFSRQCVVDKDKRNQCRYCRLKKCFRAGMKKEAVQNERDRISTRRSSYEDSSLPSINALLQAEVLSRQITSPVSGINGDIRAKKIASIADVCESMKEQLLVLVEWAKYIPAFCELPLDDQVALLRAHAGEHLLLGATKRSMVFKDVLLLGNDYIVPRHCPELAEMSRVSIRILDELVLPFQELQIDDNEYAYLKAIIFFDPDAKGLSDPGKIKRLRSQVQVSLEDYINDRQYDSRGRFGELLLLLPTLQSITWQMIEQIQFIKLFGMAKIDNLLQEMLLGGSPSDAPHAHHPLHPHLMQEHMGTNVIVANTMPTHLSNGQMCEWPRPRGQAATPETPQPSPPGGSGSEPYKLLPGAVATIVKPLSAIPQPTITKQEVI
Chain of Transcriptional activator Myb (Homo sapiens) (P10242 whole entry, looked up): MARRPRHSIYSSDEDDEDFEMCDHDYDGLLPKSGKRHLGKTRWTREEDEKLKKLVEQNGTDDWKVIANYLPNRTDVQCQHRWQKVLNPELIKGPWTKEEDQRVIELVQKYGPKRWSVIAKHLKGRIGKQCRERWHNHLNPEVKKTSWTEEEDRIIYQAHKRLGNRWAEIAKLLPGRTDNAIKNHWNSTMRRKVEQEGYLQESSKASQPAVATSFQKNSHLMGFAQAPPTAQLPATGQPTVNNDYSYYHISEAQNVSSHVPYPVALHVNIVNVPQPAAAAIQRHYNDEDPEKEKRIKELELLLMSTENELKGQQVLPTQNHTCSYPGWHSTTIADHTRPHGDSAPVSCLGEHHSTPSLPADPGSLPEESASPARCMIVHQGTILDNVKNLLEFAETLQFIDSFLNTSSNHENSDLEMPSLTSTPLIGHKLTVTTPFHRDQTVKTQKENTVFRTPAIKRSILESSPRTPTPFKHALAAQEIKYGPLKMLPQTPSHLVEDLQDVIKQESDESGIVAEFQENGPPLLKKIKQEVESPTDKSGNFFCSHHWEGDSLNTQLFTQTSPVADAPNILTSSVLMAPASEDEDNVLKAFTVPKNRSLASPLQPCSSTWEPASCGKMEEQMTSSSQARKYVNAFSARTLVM
Chain of Cellular tumor antigen p53 (Homo sapiens) (P04637 whole entry, looked up): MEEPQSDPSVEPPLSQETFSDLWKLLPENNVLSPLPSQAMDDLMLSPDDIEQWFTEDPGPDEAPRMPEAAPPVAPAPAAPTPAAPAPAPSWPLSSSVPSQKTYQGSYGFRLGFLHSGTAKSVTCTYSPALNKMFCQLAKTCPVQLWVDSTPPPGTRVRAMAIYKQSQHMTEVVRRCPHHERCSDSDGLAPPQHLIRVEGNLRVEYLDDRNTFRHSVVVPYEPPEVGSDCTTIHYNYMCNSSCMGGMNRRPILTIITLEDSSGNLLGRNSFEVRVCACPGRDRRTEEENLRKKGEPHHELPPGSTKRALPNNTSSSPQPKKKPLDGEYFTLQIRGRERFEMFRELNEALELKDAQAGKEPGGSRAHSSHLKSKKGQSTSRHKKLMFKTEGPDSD
Chain of Oxysterols receptor LXR-alpha (Homo sapiens) (Q13133 whole entry, looked up, the tested form may be a part): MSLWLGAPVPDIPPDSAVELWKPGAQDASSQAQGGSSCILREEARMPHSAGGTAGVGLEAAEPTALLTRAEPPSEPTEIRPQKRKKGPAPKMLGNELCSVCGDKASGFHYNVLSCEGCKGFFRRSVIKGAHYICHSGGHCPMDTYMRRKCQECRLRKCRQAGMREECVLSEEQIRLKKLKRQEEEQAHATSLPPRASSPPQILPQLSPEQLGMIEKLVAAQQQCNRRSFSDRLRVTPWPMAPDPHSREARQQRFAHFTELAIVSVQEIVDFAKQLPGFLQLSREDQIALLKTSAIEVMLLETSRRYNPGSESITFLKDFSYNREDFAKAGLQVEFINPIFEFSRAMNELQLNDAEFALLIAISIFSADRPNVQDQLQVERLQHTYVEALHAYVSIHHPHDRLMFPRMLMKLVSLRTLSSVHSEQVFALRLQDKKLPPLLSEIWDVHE
Chain of Myc proto-oncogene protein (Homo sapiens) (P01106 whole entry, looked up): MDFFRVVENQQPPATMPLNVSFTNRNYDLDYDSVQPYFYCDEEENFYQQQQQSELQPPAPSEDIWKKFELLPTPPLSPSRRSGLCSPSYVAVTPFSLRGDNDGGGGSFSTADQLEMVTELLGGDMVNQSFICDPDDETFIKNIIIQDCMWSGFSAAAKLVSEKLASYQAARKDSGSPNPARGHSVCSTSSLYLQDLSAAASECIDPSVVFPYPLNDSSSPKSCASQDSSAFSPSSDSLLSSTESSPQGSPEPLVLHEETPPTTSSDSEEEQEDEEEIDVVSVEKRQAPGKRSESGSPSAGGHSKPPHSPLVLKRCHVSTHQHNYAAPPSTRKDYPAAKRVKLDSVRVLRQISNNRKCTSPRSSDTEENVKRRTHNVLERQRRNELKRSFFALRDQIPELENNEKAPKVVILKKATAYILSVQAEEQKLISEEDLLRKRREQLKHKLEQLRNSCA
Chain of Nuclear receptor subfamily 4 group A member 2 (Homo sapiens) (P43354 whole entry, looked up, the tested form may be a part): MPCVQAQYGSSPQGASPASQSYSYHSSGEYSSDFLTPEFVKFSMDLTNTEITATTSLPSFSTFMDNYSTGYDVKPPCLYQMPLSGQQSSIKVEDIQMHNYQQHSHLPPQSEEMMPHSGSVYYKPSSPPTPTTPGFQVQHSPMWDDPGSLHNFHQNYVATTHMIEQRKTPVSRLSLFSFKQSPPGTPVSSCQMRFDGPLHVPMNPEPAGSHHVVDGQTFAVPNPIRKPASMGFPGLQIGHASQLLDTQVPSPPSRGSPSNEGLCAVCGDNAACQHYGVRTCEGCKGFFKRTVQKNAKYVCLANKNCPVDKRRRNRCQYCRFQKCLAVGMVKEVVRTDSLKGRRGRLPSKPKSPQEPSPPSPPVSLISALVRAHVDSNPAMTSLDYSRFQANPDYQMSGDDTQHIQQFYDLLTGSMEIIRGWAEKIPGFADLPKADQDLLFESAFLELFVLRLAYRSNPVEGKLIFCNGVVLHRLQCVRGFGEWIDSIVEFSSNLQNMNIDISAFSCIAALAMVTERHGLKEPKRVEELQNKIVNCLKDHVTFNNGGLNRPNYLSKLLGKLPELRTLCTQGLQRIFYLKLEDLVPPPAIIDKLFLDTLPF
Chain of Oxysterols receptor LXR-beta (Homo sapiens) (P55055 whole entry, looked up, the tested form may be a part): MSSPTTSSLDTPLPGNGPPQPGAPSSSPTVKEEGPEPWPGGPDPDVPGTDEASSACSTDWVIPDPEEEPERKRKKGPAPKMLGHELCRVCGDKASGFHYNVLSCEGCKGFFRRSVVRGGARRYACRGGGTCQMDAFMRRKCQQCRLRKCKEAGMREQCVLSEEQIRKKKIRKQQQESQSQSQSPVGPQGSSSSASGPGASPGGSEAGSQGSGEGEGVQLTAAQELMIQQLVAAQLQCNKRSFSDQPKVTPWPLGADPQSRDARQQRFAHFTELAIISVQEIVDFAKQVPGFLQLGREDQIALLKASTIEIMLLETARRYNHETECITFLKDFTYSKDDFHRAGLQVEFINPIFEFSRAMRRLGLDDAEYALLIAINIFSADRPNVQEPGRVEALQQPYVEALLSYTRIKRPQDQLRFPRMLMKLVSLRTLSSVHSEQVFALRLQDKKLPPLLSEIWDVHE
Chain of Glucocorticoid receptor (Homo sapiens) (P04150 whole entry, looked up, the tested form may be a part): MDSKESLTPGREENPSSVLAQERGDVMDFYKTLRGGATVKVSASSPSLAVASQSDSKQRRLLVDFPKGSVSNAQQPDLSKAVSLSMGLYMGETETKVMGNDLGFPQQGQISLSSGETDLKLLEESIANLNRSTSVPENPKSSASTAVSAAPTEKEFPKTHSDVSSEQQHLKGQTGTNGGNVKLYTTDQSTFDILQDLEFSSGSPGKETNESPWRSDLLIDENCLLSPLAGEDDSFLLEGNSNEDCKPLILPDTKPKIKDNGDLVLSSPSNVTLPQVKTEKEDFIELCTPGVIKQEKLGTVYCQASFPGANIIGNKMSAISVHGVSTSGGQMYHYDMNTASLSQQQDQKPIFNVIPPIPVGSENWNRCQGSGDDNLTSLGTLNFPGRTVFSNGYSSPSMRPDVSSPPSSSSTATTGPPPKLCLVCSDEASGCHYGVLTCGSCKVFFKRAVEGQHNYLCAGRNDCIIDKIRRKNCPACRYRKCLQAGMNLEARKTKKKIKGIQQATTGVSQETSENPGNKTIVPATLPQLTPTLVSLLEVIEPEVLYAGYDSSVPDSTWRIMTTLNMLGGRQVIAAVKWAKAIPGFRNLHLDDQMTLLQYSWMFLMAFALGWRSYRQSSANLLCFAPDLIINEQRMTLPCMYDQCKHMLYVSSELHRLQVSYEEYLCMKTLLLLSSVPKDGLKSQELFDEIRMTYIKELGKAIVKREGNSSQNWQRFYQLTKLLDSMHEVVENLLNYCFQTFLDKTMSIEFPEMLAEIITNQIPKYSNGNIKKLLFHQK

CCOC(=O)C(C)OC(=O)c1cc(Oc2ccc(C(F)(F)F)cc2Cl)ccc1[N+](=O)[O-] (stereo unspecified)
active: [11] 17.2 µM
inactive: [1] | [2] | [3] | [4] | [5] | [6] | [7] | [8] | [9] | [10] | [12] | [13] | [14]

CC(C)NC(=O)N1CC(=O)N(c2cc(Cl)cc(Cl)c2)C1=O
active: [11] 7.39 µM
inactive: [15] | [1] | [3] | [4] | [5] | [16] | [17] | [6] | [7] | [8] | [9] | [10] | [12] | [13] | [14]

COP(=S)(OC)SCn1nnc2ccccc2c1=O
inactive: [15] | [1] | [3] | [4] | [5] | [16] | [6] | [7] | [8] | [9] | [13] | [14]
active: [11] 25.1 µM | [12] 12.8 µM

COP(=O)(OC)O/C(C)=C/C(=O)N(C)C
inactive: [1] | [3] | [4] | [5] | [17] | [6] | [7] | [8] | [10] | [11] | [12] | [13] | [14]

CC(C)Oc1cccc(NC(=O)c2ccccc2C(F)(F)F)c1
active: [11] 6.33 µM | [12] 11.7 µM
inactive: [1] | [2] | [3] | [4] | [18] | [16] | [17] | [6] | [7] | [8] | [10] | [13] | [14]

COC(=O)c1c(C(F)F)nc(C(F)(F)F)c(C2=NCCS2)c1CC(C)C
inactive: [1] | [3] | [4] | [18] | [5] | [16] | [17] | [6] | [7] | [8] | [10] | [13] | [14]
active: [11] 2.14 µM | [12] 9.92 µM

CCCCC(C#N)(Cn1cncn1)c1ccc(Cl)cc1 (stereo unspecified)
inactive: [1] | [2] | [4] | [18] | [5] | [16] | [17] | [6] | [7] | [8] | [9] | [11] | [12] | [13] | [14]

COC(=O)NC(=S)Nc1ccccc1NC(=S)NC(=O)OC
active: [11] 11.6 µM | [12] 30.8 µM
inactive: [19] | [2] | [3] | [4] | [18] | [17] | [6] | [7] | [8] | [10] | [13] | [14]
